# Experimental data published in PubChem BioAssay (NCI).
# Compounds without any hit were thinned out: in the full panel of roughly 83,000, 20% have a hit.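 The test compound was applied at a single concentration to cells in 96-well plates for 48 hours, and percent growth was recorded.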 Unmarked numbers belong to inactive results. Active and inactive are the calls of the source.
# Test system: A549/ATCC NSCLC
# Test: NCI-60 one-dose screen, 48 h (100 = growth as untreated, 0 = no growth, -100 = all killed)
# Settings: 10 µM unless noted
# Method: Growth inhibition of the A549/ATCC human Non-Small Cell Lung tumor cell line is measured as a screen for anti-cancer activity. Cells are grown in 96 well plates and exposed to the test compound for 48 hours. Compounds are tested at a single concentration, which is 10^-5 M for most compounds. The reported endpoint is percent growth (GI% or GIPRCNT), where numbers from 0 - 100% represent growth inhibition, and numbers from -100% - 0 represent cell death. For example, a value of 40 represents 60% growth inhibition. A value of 0 means no net growth occurred over the course of the experiment. A value of -40 indicates 40% of cells at the beginning of the experiment died by the end of the experiment. A value of -100 means all cells are dead at the end of the experiment.
# NCI-60 Human Tumor Cell Lines Screen was performed using the standard one-dose NCI protocol, which is described in more detail at https://dtp.cancer.gov/discovery_development/nci-60/default.htm.
# Compounds with GIPRCNT values below 10 were considered active. Activity score was based on GIPRCNT using the following formula: […]
# Score is 0 for GIPRCNT values of 100 or above, 50 for GIPRCNT values of 0, and 100 for GIPRCNT values of -100.
row,Compound,growth
1,COc1ccc(-c2nn(-c3cccc(Cl)c3)cc2C2CC(c3ccccc3)=NN2C(C)=O)cc1 (stereo not given),67.6%
2,Cc1cc2cn3c4cccnc4[nH]c(=O)c3c2cc1C,10.2%
3,Cc1c(C)c(N2C(=O)C=CC2=O)c(C)c(C)c1N1C(=O)C=CC1=O,89.6%
4,CCCCc1nc(Cl)c(CO)n1Cc1ccc(-c2ccccc2-c2nn[nH]n2)cc1,105%
5,CC(C)(C)c1cc(O)c(O)c(C(C)(C)C)c1,20.9%
6,COc1ccc(/C=C(\C#N)c2ccccc2)cc1,81.8%
7,C=Cc1nn2c(CCC(=O)c3nc4ccccc4[nH]3)nnc2s1,105%
8,OC(CCC(O)(c1ccccc1)c1ccccc1)(c1ccccc1)c1ccccc1,68.7%
9,Cc1cc(NCCCNc2ccnc3cc(Cl)ccc23)nc(N2CCN(C)CC2)n1,70.5%
10,CCOc1nc(-c2ccccc2)cc2c(O)c(-c3nnco3)[nH]c(=O)c12,38.9%
11,Cc1cc(NC(=O)Nc2cccc3ccccc23)no1,96.9%
12,COc1ccc(-c2csc(NC(=O)c3cc(OC)c(OC)c(OC)c3)n2)cc1,102%
13,COc1ccc(C2=NN(C(C)=O)C(c3cc(OC)c(OC)c(OC)c3)C2)cc1 (stereo not given),108%
14,COC(=O)CC1=C(C)/C(=C/c2[nH]c(-c3ccc[nH]3)cc2OC)N=C1C,9.1% (active)
15,COc1ccc2nccc(/C=C/c3ccnc4ccc(OC)cc34)c2c1,66.1%
16,Cc1cc2c(cc1C)Nc1sc(NC(=O)CN3CCN(C)CC3)nc1C(=O)N2,100%
17,CC1SC(c2c(Cl)cccc2Cl)N(NC(=O)c2[nH]c3ccc(F)cc3c2-c2ccccc2)C1=O (stereo not given),-1.11% (active)
18,COC1CC2CCC(C)C(O)(O2)C(=O)C(=O)N2CCCCC2C(=O)OC(C(C)CC2CCC(O)C(OC)C2)CC(=O)C(C)C=C(C)C(O)C(OC)C(=O)C(C)CC(C)/C=C/C=C/C=C1C (stereo not given),36.8%
19,COc1cc(NC(=O)c2cc3ccccc3cc2O)c(OC)cc1Cl,5.74% (active)
20,CC(C)[C@]12O[C@H]1[C@@H]1O[C@]13[C@]1(O[C@H]1C[C@H]1C4=C(CC[C@@]13C)C(=O)OC4)[C@@H]2OC(=O)CN(C)C,18.4%

row,Compound,growth
1,S=C1SCN(Cc2ccccc2)CN1Cc1ccco1,101%
2,CC(C)(C)c1ccc(S(=O)(=O)O)s1,99.2%
3,COc1ccc2[nH]cc(/C=C3/C(=O)Nc4ccc(Cl)cc43)c2c1,56.6%
4,O=C1C2C3C=CC(O3)C2C(=O)N1Nc1ccccc1 (stereo not given),103%
5,CCCCCCCC/C=C/CCCCCCCC1=NC(C)(C)CN1CCO,24.7%
6,CCOC(=O)c1c(C)c(C(=O)OCC)n(C)c1C,91.7%
7,c1ccc(N2CCN(c3nncc4ccccc34)CC2)nc1,100%
8,CCN(CC)c1ccc(N=Nc2cc(Cl)ccc2Cl)c(NC(=O)CCC(=O)O)c1,101%
9,N#CCCN(CCO)c1ccccc1,98.9%
10,CC(=O)Oc1c(C)c(OC(C)=O)c2c(c1C(C)=O)OC1CC(=O)C(C(C)=O)=C(O)C21C (stereo not given),99%
11,Cc1ccccc1-c1cc(Cc2ccccc2O)c(=O)[nH]n1,107%
12,CCN(CC)CCNc1ccc(Cl)cc1Cl,107%
13,OC(Cc1cccnc1)c1ccccc1 (stereo not given),94.8%
14,COc1c(O)cc2oc3cc(O)c(CC=C(C)C)c(O)c3c(=O)c2c1C/C=C(\C)CCC=C(C)C,45.1%
15,Clc1nc(Cl)c2ncn(-c3ccccc3)c2n1,95.3%
16,Cc1cc(Cl)ccc1Nc1nc(C(F)(F)F)ccc1C(=O)NCC(=O)N/N=C/c1c(Cl)cccc1Cl,44.9%
17,Cc1c(C(N)=O)sc2nc(SCC(=O)Nc3ccc(Cl)cc3)n(-c3ccccc3)c(=O)c12,116%
18,CN1C(=O)/C(=C/c2nc(-c3cccc(F)c3)n3ccccc23)c2ccccc21,44.9%
19,CN1C(=O)C(=Cc2cn(Cc3ccccc3)c3ccc(Br)cc23)C(=O)N(C)C1=O,88.5%
20,O=C(/C=C/c1ccc(Cl)cc1)c1ccccc1,88.9%
